From ChEMBL document CHEMBL4513141, “CO-ADD screening of NIH (USA) - Clinical Collection” (2021)
Entries with a potency or affinity are not part of this list.

System: Staphylococcus aureus
Conditions: Concentration 20 uM; ASSAY_TEST Inhibition of Bacterial Growth; detection method Absorption (OD600); MEDIA CAMHB; plate type 384well; NBS; CORNING #3640; time 18 hr

Compound	Inhibition [%]
CCN(CC)CCOc1ccc(C(=C(Cl)c2ccccc2)c2ccccc2)cc1.O=C(O)CC(O)(CC(=O)O)C(=O)O [CLOMIPHENE CITRATE]	43.2
CCCCC(=O)O[C@H]1CC[C@H]2[C@@H]3CCc4cc(O)ccc4[C@H]3CC[C@]12C [ESTRADIOL VALERATE]	3.82
CN(C/C=C/C#CC(C)(C)C)Cc1cccc2ccccc12.Cl [TERBINAFINE HYDROCHLORIDE]	10.26
CO[C@H]1O[C@@H]2O[C@@]3(C)CC[C@H]4[C@H](C)CC[C@@H]([C@H]1C)[C@@]24OO3	8.78
CS(=O)(=O)O.Oc1ccc(C2CNCCc3c2cc(O)c(O)c3Cl)cc1 (configuration not stated) [FENOLDOPAM MESYLATE]	13.63
NS(=O)(=O)c1cc2c(cc1Cl)NCNS2(=O)=O [HYDROCHLOROTHIAZIDE]	6.38
c1ccc2[nH]c(-c3cscn3)nc2c1 [THIABENDAZOLE]	9.35
CCCCN1CCCC1CNC(=O)c1cc(C#N)c2ccccc2c1OC (configuration not stated) [NAFADOTRIDE]	6.62
CC(C)(C)NC(=O)[C@H]1CC[C@H]2[C@@H]3CC[C@H]4NC(=O)C=C[C@]4(C)[C@H]3CC[C@]12C [FINASTERIDE]	-0.3
C[C@]12C[C@H](O)[C@H]3[C@@H](CCC4=CC(=O)CC[C@@]43C)[C@@H]1CC[C@@H]2C(=O)CO [CORTICOSTERONE]	12.8
O=C(O)c1cc2ccccc2c(Cc2c(O)c(C(=O)O)cc3ccccc23)c1O.OCCOCCN1CCN(C(c2ccccc2)c2ccc(Cl)cc2)CC1 [HYDROXYZINE PAMOATE]	11.96
CC1Cc2ccccc2N1NC(=O)c1ccc(Cl)c(S(N)(=O)=O)c1 (configuration not stated) [INDAPAMIDE]	5.44
CCOC(=O)[C@H](CCc1ccccc1)N[C@H]1CCc2ccccc2N(CC(=O)O)C1=O.Cl [BENAZEPRIL HYDROCHLORIDE]	9.63
CN1CCN(CC/C=C2/c3ccccc3Sc3ccc(S(=O)(=O)N(C)C)cc32)CC1 [THIOTHIXENE]	8.53
CN(C)CCCSc1ccccc1NC(=O)/C=C/c1ccccc1.Cl.O	14.82
CN1CCC(=C2c3ccccc3CCc3sccc32)CC1.O=C(O)/C=C\C(=O)O	4.8
Nc1ncnc2c1ncn2[C@@H]1O[C@H](CO)C[C@@H]1O.O	7.37
CCC[C@@H]1C[C@@H](C(=O)N[C@@H]([C@H]2O[C@H](SC)[C@H](O)[C@@H](O)[C@H]2O)[C@@H](C)O)N(C)C1.Cl.O [LINCOMYCIN HYDROCHLORIDE]	20.41
CCN(CC)CCNC(=O)c1ccc(N)cc1.Cl [PROCAINAMIDE HYDROCHLORIDE]	-10.39

Compound	Inhibition [%]
Nc1ccc2cn[nH]c2c1	-30.24
Cc1cn([C@H]2C=C[C@@H](CO)O2)c(=O)[nH]c1=O [STAVUDINE]	17.22
CN(C)CCC(c1ccc(Cl)cc1)c1ccccn1.O=C(O)/C=C\C(=O)O (configuration not stated) [CHLORPHENIRAMINE MALEATE]	-22.38
CCOC(=O)[C@H](CCc1ccccc1)N[C@@H](C)C(=O)N1Cc2ccccc2C[C@H]1C(=O)O.Cl [QUINAPRIL HYDROCHLORIDE]	16.74
Cc1ncc([N+](=O)[O-])n1CC(C)O (configuration not stated) [SECNIDAZOLE]	11.92
Nc1nc(N)c2nc(-c3ccccc3)c(N)nc2n1	-4.86
CC(=CCC1=C(C)C(=O)c2ccccc2C1=O)CCCC(C)CCCC(C)CCCC(C)C (configuration not stated)	7.33
C[C@H]1O[C@@H](O[C@H]2[C@@H](O)C[C@H](O[C@H]3[C@@H](O)C[C@H](O[C@H]4CC[C@@]5(C)[C@H](CC[C@@H]6[C@@H]5C[C@@H](O)[C@]5(C)C(C7=CC(=O)OC7)CC[C@]65O)C4)O[C@@H]3C)O[C@@H]2C)C[C@H](O)[C@@H]1O (some centres not stated)	15.53
CC(C)c1nc(CN(C)C(=O)N[C@H](C(=O)N[C@@H](Cc2ccccc2)C[C@H](O)[C@H](Cc2ccccc2)NC(=O)OCc2cncs2)C(C)C)cs1 [RITONAVIR]	13.2
CC(CCc1ccccc1)NCC(O)c1ccc(O)c(C(N)=O)c1.Cl (configuration not stated) [LABETALOL HYDROCHLORIDE]	13.4
OC[C@H]1O[C@@H](Oc2cc(O)cc(/C=C/c3ccc(O)cc3)c2)[C@H](O)[C@@H](O)[C@@H]1O [PICEID]	5.5
OCCN(CCO)c1nc(N2CCCCC2)c2nc(N(CCO)CCO)nc(N3CCCCC3)c2n1 [DIPYRIDAMOLE]	-23.93
O=[N+]([O-])c1cccc2cn[nH]c12 [7-NITROINDAZOLE]	16.98
CCC(=O)O[C@]1(C(=O)SCF)[C@H](C)C[C@H]2[C@@H]3C[C@H](F)C4=CC(=O)C=C[C@]4(C)[C@@]3(F)[C@@H](O)C[C@@]21C [FLUTICASONE PROPIONATE]	-21.58
CCOC(=O)[C@H](CCc1ccccc1)N[C@@H](C)C(=O)N1[C@H](C(=O)O)C[C@@H]2CCC[C@@H]21	17.44
O=C1C(CC[S+]([O-])c2ccccc2)C(=O)N(c2ccccc2)N1c1ccccc1 (configuration not stated) [SULFINPYRAZONE]	18.52
CCOC(=O)C1=C(C)NC(C)=C(C(=O)OC)C1c1cccc(Cl)c1Cl (configuration not stated) [FELODIPINE]	13.21
COC(=O)CCc1ccc(OCC(O)CNC(C)C)cc1.Cl (configuration not stated) [ESMOLOL HYDROCHLORIDE]	16.29
